Consider five compounds from PubChem BioAssay (EPA / NIEHS).

Test [1] in a line: Tanguay_ZF_120hpf_MORT_legacy: (Legacy) Oregon State University Tanguay Lab 120 Hour Post-fertilization zebrafish Assay for Mortality (AID 2283633). The method in brief: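 Dechorionated Tropical 5D wild-type zebrafish embryos, one per well from 6 hpf, static exposure in 0.64% DMSO at 28C until 120 hpf. Mortality scored as binary by brightfield microscopy at 24 and 120 hpf.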
Test [2] in a line: Tanguay_ZF_120hpf_YSE_legacy: (Legacy) Oregon State University Tanguay Lab 120 Hour Post-fertilization zebrafish Assay for Yolk Sac Edema (AID 2283634).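 On AC50: actives raise the incidence of yolk sac edema above the DMSO baseline.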 The gist of the method:
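Dechorionated Tropical 5D wild-type zebrafish embryos were exposed statically, one per well, from 6 to 120 hpf at 28C in 0.64% DMSO. Yolk sac edema was scored present/absent by brightfield at 120 hpf, and dead embryos were excluded.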

Test [3] is described as follows: Tanguay_ZF_120hpf_AXIS_legacy: (Legacy) Oregon State University Tanguay Lab 120 Hour Post-fertilization zebrafish Assay for Body Axis Malformation (AID 2283635).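 On AC50: potency for an increased fraction of larvae scored with body axis malformation.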 The method in brief:
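Dechorionated wild-type Tropical 5D zebrafish embryos, one per well, statically exposed from 6 hpf to 120 hpf at 28C in 0.64% DMSO final. Body axis malformation scored present/absent by brightfield microscopy at 120 hpf; dead embryos excluded.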

Test [4] in a line: Tanguay_ZF_120hpf_EYE_legacy: (Legacy) Oregon State University Tanguay Lab 120 Hour Post-fertilization zebrafish Assay for Eye Malformation (AID 2283636).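 Further: binary presence or absence of eye malformation scored by brightfield in 120 hpf larvae.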 The gist of the method:
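Binary brightfield scoring of eye defects at 120 hpf after static exposure from 6 hpf of single pronase-dechorionated wild-type embryos (28C, 0.64% DMSO). Non-mortality endpoints omitted where embryos died; fit vs DMSO.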

Test [5] can be described thus: Tanguay_ZF_120hpf_SNOU_legacy: (Legacy) Oregon State University Tanguay Lab 120 Hour Post-fertilization zebrafish Assay for Snout Malformation (AID 2283637). The gist of the method:
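Binary snout-malformation call at 120 hpf in wild-type 5D embryos, chorion removed by pronase, under static exposure from 6 hpf at 28C (0.64% DMSO). Embryos dying by 24 or 120 hpf excluded.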

The nature of test [6]: Tanguay_ZF_120hpf_JAW_legacy: (Legacy) Oregon State University Tanguay Lab 120 Hour Post-fertilization zebrafish Assay for Jaw Malformation (AID 2283638).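 On AC50: active means more embryos with jaw malformation than DMSO controls.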 The gist of the method: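 Dechorionated Tropical 5D wild-type zebrafish embryos, one per well, exposed statically from 6 hpf to 120 hpf at 28C in 0.64% DMSO. Jaw malformation was scored by brightfield microscopy as present or absent. It was not scored in dead embryos.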

Test [7] in a line: Tanguay_ZF_120hpf_OTIC_legacy: (Legacy) Oregon State University Tanguay Lab 120 Hour Post-fertilization zebrafish Assay for Otic Vesicle Malformation (AID 2283639). The gist of the method: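 Binary scoring of otic vesicle defects at 120 hpf in zebrafish (Tropical 5D) held under static exposure at 28C, sealed and shaded, with final DMSO 0.64%. Embryos dying by 24 or 120 hpf excluded; fitted positively against DMSO.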

Test [8] in a line: Tanguay_ZF_120hpf_PE_legacy: (Legacy) Oregon State University Tanguay Lab 120 Hour Post-fertilization zebrafish Assay for Pericardial Edema (AID 2283640).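 On AC50: potency for increased incidence of pericardial edema versus DMSO baseline.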 The gist of the method:
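Tropical 5D wild-type zebrafish embryos were statically exposed until 120 hpf at 28C, with 0.64% DMSO final. Pericardial edema was scored by brightfield as present or absent; endpoints were not scored in dead embryos.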

Test [9] is described as follows: Tanguay_ZF_120hpf_BRAI_legacy: (Legacy) Oregon State University Tanguay Lab 120 Hour Post-fertilization zebrafish Assay for Brain Malformation (AID 2283641). The gist of the method:
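Tropical 5D wild-type zebrafish embryos exposed statically until 120 hpf at 28C, 0.64% DMSO final, sealed and dark. Brain malformation scored present/absent by brightfield at 120 hpf; dead embryos excluded. Trimethyltin chloride 5uM positive control.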

A short description of test [10]: Tanguay_ZF_120hpf_SOMI_legacy: (Legacy) Oregon State University Tanguay Lab 120 Hour Post-fertilization zebrafish Assay for Somite Malformation (AID 2283647). The gist of the method: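 Dechorionated Tropical 5D wild-type zebrafish embryos, one per well from 6 hpf, statically exposed at 28C to 120 hpf in 0.64% DMSO; somite malformation scored present/absent by brightfield; trimethyltin 5 uM positive control; dead embryos not scored.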

Test [11] can be described thus: Tanguay_ZF_120hpf_PFIN_legacy: (Legacy) Oregon State University Tanguay Lab 120 Hour Post-fertilization zebrafish Assay for Pectoral Fin Malformation (AID 2283648).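 Further: each larva judged yes or no for fin defect by brightfield with dead larvae skipped.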 The gist of the method:
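Pectoral fin malformation was recorded as a binary endpoint at 120 hpf in wild-type Tropical 5D larvae, which had been dechorionated and exposed statically from 6 hpf at 28C in 0.64% DMSO. Dead embryos were excluded.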

Test [12] is described as follows: Tanguay_ZF_120hpf_CFIN_legacy: (Legacy) Oregon State University Tanguay Lab 120 Hour Post-fertilization zebrafish Assay for Caudal Fin Malformation (AID 2283649). The method in brief:
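Dechorionated Tropical 5D wild-type embryos, one per well from 6 hpf, static exposure to 120 hpf at 28C in 0.64% DMSO. Caudal fin malformation scored by brightfield as present/absent; not scored in dead embryos.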

The nature of test [13]: Tanguay_ZF_120hpf_PIG_legacy: (Legacy) Oregon State University Tanguay Lab 120 Hour Post-fertilization zebrafish Assay for Pigmentation Malformation (AID 2283650). The method in brief: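 Pigment malformation recorded as a binary call at 120 hpf in zebrafish (Tropical 5D) exposed singly from 6 hpf after pronase dechorionation. Static, sealed, 28C exposure, 0.64% DMSO; mortality excludes scoring; positive-direction fit against DMSO.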

Test [14] in a line: Tanguay_ZF_120hpf_CIRC_legacy: (Legacy) Oregon State University Tanguay Lab 120 Hour Post-fertilization zebrafish Assay for Circulatory Malformation (AID 2283651). The gist of the method: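 Binary circulatory malformation call at 120 hpf by brightfield imaging of zebrafish larvae; chorion removed at 4 hpf, static exposure from 6 hpf in sealed dark plates at 28C, final DMSO 0.64%; non-mortality endpoints skipped if embryo died.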

A short description of test [15]: Tanguay_ZF_120hpf_SWIM_legacy: (Legacy) Oregon State University Tanguay Lab 120 Hour Post-fertilization zebrafish Assay for Swim Bladder Malformation (AID 2283654).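 Further: swim bladder malformation in each larva scored yes or no under brightfield.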 The gist of the method:
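Scoring is binary for swim bladder defects at 120 hpf, by brightfield inspection of zebrafish larvae. Embryos were exposed singly from 6 hpf after pronase dechorionation, at 28C with 0.64% DMSO; mortality excluded scoring.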

Test [16] can be described thus: Tanguay_ZF_120hpf_TRUN_legacy: (Legacy) Oregon State University Tanguay Lab 120 Hour Post-fertilization zebrafish Assay for Truncated Body (AID 2283655). The gist of the method: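 Dechorionated Tropical 5D wild-type embryos placed singly from 6 hpf and statically exposed to 120 hpf at 28C, final DMSO 0.64%. Truncated body scored as present/absent by brightfield; not scored in dead embryos.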

A short description of test [17]: Tanguay_ZF_120hpf_NC_legacy: (Legacy) Oregon State University Tanguay Lab 120 Hour Post-fertilization zebrafish Assay for Notochord and Tail Malformation (AID 2283656). The method in brief:
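Binary scoring of notochord distortion by brightfield microscopy; embryos dying were not scored. Wild-type Tropical 5D embryos, chorion removed, exposed singly and statically from 6 to 120 hpf, 28C, sealed, 0.64% DMSO.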

Inconclusive results are not listed. Activity calls are given as the source filed them. How the source made its calls: active means hit-call score of the fitted dose curve at least 0.9, where 1 is the maximum; inconclusive means response in the unintended direction; inactive means score below 0.9.

In general, AC50 refers to the concentration at which the activity in the assay is half-maximal.

For the compound `CCOC(=O)C(Cl)Cc1cc(-n2nc(C)n(C(F)F)c2=O)c(F)cc1Cl` (stereo unspecified), the outcome in [1], in test [14], in test [15], in [16] and in test [17] was inactive. Moreover, the AC50 in test [2] was 1.27 µM (active); in test [3] it was 4.23 µM (active); in test [4] it was 1.7 µM (active); in [5] it was 4.26 µM (active); in test [6] it was 5.22 µM (active); in test [7] it was 1.82 µM (active). Moreover, the AC50 was 2.58 µM (active) in [8]; 2.91 µM (active) in test [9]; 2.22 µM (active) in test [10]; 2.19 µM (active) in test [11]; 5.09 µM (active) in test [12]; 1.88 µM (active) in [13].
In the case of `Fc1ccc(Oc2ccnc3cc(Cl)cc(Cl)c23)cc1`, the compound was called inactive in test [1], in test [2], in [3], in test [4], in [5] and in test [6]. For the same compound, the compound was classed as inactive in test [8], in test [9], in test [10], in test [11], in [12] and in test [13]. Also, the result in test [14], in test [15], in [16] and in test [17] was inactive.
As to `Cc1c(F)c(F)c(COC(=O)C2C(/C=C(\Cl)C(F)(F)F)C2(C)C)c(F)c1F` (stereo unspecified), the compound was called inactive in [1], in test [10], in test [12], in test [14], in test [15] and in test [17]. For the same compound, the AC50 in test [2] was 1.79 µM (active); in test [3], 3.4 µM (active); in [4], 3.05 µM (active); in [5], 4.35 µM (active); in test [6], 2.75 µM (active); in test [8], 5.03 µM (active). The concentration at half-maximal activity (AC50) in test [9] was 2.6 µM (active); in [11] it was 3.13 µM (active); in [13] it was 3.42 µM (active); in test [16], 2.36 µM (active).
On to `CCNc1nc(Cl)nc(NC(C)C)n1`, for which the compound was called inactive in test [1], in test [2], in test [3], in test [4], in [5] and in test [6]. Further, the outcome in test [8], in test [9], in test [10], in [11], in [12] and in test [13] was inactive. Also, the compound was classed as inactive in test [14], in [15], in [16] and in test [17].
Consider `CCCC1COC(Cn2cncn2)(c2ccc(Cl)cc2Cl)O1` (stereo unspecified), for which the compound was called inactive in test [1], in test [3], in [10], in test [11], in [12] and in test [13]. Also, the outcome in [14], in test [15], in [16] and in test [17] was inactive. The AC50 is 33.9 µM (active) in test [2]; 26.9 µM (active) in test [4]; 25.2 µM (active) in test [5]; 25.2 µM (active) in test [6]; 30.4 µM (active) in [8]; 30.2 µM (active) in test [9].
